Bioassay records deposited in PubChem BioAssay by National Center for Advancing Translational Sciences (NCATS).
SARS PLpro yeast – blocks SARS-CoV papain-like protease in a yeast assay. Potency, µM (top dose mostly 32.9 µM), actives largely listed as activators. 330,000 compounds, 0.19% hits. S. cerevisiae expressing SARS-CoV PLpro, growth rescue; also: nearly all actives have a fitted effect of over 55% in size
NS1 function inh – influenza NS1 inhibition | AID 2326 | 270,000 compounds, 0.4% hits | Potency, µM (series often up to 46.1 µM); also: actives are rising curves; nearly all actives have a fitted effect of over 50% in size
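OD600 was taken as the measure of yeast growth restored by compound in an NS1-expressing S. cerevisiae strain. Cells had been washed out of glucose medium and diluted 1:100 into galactose -URA medium, pH 6.0.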
Pf growth 48h – P. falciparum growth inhibition at 48 hours (one generation). P. falciparum luciferase growth in erythrocytes, 48 h. Potency, µM (top dose mostly 28.7 µM), actives largely listed as inhibitors. 310,000 compounds, 5.9% hits. AID 504832; active = well fitted inhibition curve with a large enough effect; inconclusive = small, poorly fitted or top-dose-only effect, or another doubt; inactive = no such curve, though single readings can be large or run the other way
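First compound was added to culture medium, then infected red cells at 0.1% parasitemia and 2% hematocrit (final). After incubation at 37 C under 5% CO2, luciferase detection reagent was dispensed and light output recorded.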
Shiga toxin inh – inhibitors of Shiga toxin in Vero cells | Vero cells, Shiga toxin protein synthesis inhibition reporter | inhibition, % at 38.7 µM | 290,000 compounds, 9.2% hits | AID 2315; in the data active = inhibition mostly above about 28%, no sharp cut-off; inactive = mostly below about 43%
Pf growth 96h – P. falciparum growth inhibition at 96 hours. AID 504834. Potency, µM (top dose mostly 28.7 µM), most hits filed as inhibitors. P. falciparum luciferase reporter growth, 96 h. 320,000 compounds, 6.9% hits; active = well fitted inhibition curve with a large enough effect; inconclusive = small, poorly fitted or top-dose-only effect, or another doubt; inactive = no such curve, though single readings can be large or run the other way
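Cell-based qHTS: luciferase-tagged P. falciparum in erythrocytes (2% hematocrit, 0.05% parasitemia final) incubated with compounds for 96 hours, 37 C, 5% CO2; luciferase detection reagent then added and luminescence measured.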
CHX counter – affects cycloheximide protein synthesis inhibition readout, counter-screen | max response, % | 300,000 compounds, 12% hits | cell reporter, cycloheximide protein synthesis inhibition counterscreen; in the data active = max response mostly above about 13%, no sharp cut-off; inactive = mostly below about 14%; also: read at 38.3 µM for the half of the compounds with a filed dose
Each line names hits and unclear results; the compound was inactive in the other large screens. An excerpt weighted towards active compounds, which were near 21% of everything screened. Unless noted, calls follow the shape of the full dose curve.

CSc1nc(-c2ccco2)nn1C(=O)c1cccs1	Pf growth 96h inconclusive
N/C(=N\OC(=O)c1ccc(F)cc1)c1cccc([N+](=O)[O-])c1	Shiga toxin inh 57, CHX counter 31
C[C@H](NC(=O)C1CCN(S(=O)(=O)c2ccccc2)CC1)C(=O)NCc1ccc(Cl)cc1Cl	Pf growth 96h inconclusive
COC(=O)c1ccc(C)c(NC(=O)c2ccc(Cl)c([N+](=O)[O-])c2)c1	none
CCCCn1c(CNC(=O)C23CC4CC(CC(C4)C2)C3)nnc1SCC(=O)Nc1nnc(C)s1	none
CC1CCCN(C(=O)COC(=O)C2CCN(S(=O)(=O)c3c(Cl)cccc3Cl)CC2)C1 (stereo not drawn)	Pf growth 48h inconclusive (no result: NS1 function inh, Shiga toxin inh, CHX counter)
Cc1c(Cl)cnc(NC(=O)CSc2nncs2)c1Cl	none
COc1ccc(/C=N/NC(=S)N[C@H]2CC3CCC2C3)cc1 (stereo partly drawn)	Pf growth 48h 4.1µM, Pf growth 96h 5.2µM, CHX counter 13
O=C(O)CCCC(=O)Nc1ccccc1C(=O)N1CCCC1	NS1 function inh inconclusive (no result: Pf growth 96h)
CC(C)=N/N=c1\scc(C)n1Cc1ccco1	none (no result: NS1 function inh)
COC(=O)CNC(=O)CSc1nc(N)cc(=O)[nH]1	none (no result: Pf growth 96h)
CCO[C@H]1OC(C(=O)N2CCN(C)CC2)=C[C@@H](C)[C@@H]1CCCO	none
O=C1NC(=O)c2c1c(-c1ccccc1)cc1[nH]c3ccc(O)cc3c21	none (no result: SARS PLpro yeast, NS1 function inh, Pf growth 48h, Pf growth 96h)
CC(=O)c1cccc(NC(=O)CN2C(=O)COc3ccc(S(=O)(=O)N4CCOCC4)cc32)c1	Pf growth 48h inconclusive, Pf growth 96h 12µM
Cc1ccc(CNC(=O)CSc2nc3ccsc3c(=O)n2Cc2ccc(C(=O)O)cc2)cc1	Pf growth 96h inconclusive (no result: NS1 function inh)
CCOC(=O)c1c(C=O)c(C)n(Cc2ccc(Cl)cc2)c1C	Pf growth 48h 1.9µM, Pf growth 96h inconclusive
OC1(c2cccc(C(F)(F)F)c2)CCNCC1	Pf growth 96h 13.1µM
CCN1C(=O)CC(N2CCN(c3ccc(C(=O)c4ccccc4)cc3)CC2)C1=O (stereo not drawn)	Pf growth 48h inconclusive, Shiga toxin inh 106, CHX counter 64 (no result: SARS PLpro yeast, Pf growth 96h)
CCCCSC1=NN1c1nc(N)nc(C)c1CC	Pf growth 96h 8.28µM (no result: Pf growth 48h)
COC(=O)C1=C(C)N=c2s/c(=C/c3ccoc3)c(=O)n2C1c1ccccc1 (stereo not drawn)	Pf growth 48h inconclusive (no result: SARS PLpro yeast)
CCOC(=O)N1CCc2c(sc(NC(=O)c3ccc(S(=O)(=O)N4CCCC4)cc3)c2C#N)C1	Pf growth 48h 12µM, Pf growth 96h inconclusive
O=C(CC1C(=O)NCCN1Cc1cccc(C(F)(F)F)c1)NCCc1cnccn1 (stereo not drawn)	Pf growth 96h 2.1µM
Clc1ccc(C(Cn2ccnc2)OCc2csc3c(Cl)cccc23)c(Cl)c1 (stereo not drawn)	Pf growth 48h 1.04µM, Pf growth 96h 2.62µM (no result: SARS PLpro yeast, NS1 function inh, Shiga toxin inh, CHX counter)
COC(=O)C1=C(c2c(C)noc2C)C[C@@H]2CC[C@H]1N2C(=O)N1CCc2cc(OC)c(OC)cc2C1	Pf growth 48h 14.7µM, Pf growth 96h inconclusive (no result: NS1 function inh, Shiga toxin inh, CHX counter)
CC[C@H](C)C(=O)O[C@H]1CCC=C2C=C[C@H](C)[C@H](CC[C@@H]3C[C@H](O)CC(=O)O3)C21 (stereo partly drawn)	none (no result: SARS PLpro yeast, Pf growth 48h, Shiga toxin inh, Pf growth 96h, CHX counter)
CC1CCCN(C(=O)CCl)C1 (stereo not drawn)	Pf growth 48h 4.7µM, Pf growth 96h 1.5µM
CC(=O)O[C@@H]1[C@@H](O)C2OC3C=C(C)C(=O)[C@@H](O)[C@]3(CO)C1(C)C21CO1 (stereo partly drawn)	none (no result: SARS PLpro yeast, NS1 function inh, Pf growth 48h, Pf growth 96h)
CC(C)(C)OC(=O)CNC(=O)c1nc[nH]c1C(=O)N1CCc2ccccc2C1	none
Cc1cc[n+](-c2[nH]c(=O)sc2/C=N/N=C(\[O-])c2ccccc2)cc1	Shiga toxin inh 68, CHX counter 49
O=C(Nc1cccc(Cl)c1)OC1CN2CCC1CC2 (stereo not drawn)	Pf growth 48h 2.9µM, Shiga toxin inh 56, Pf growth 96h 1.9µM, CHX counter 26
CN(C(=O)COC(=O)c1ccccc1NCCO)C1CCS(=O)(=O)C1 (stereo not drawn)	none (no result: NS1 function inh, Shiga toxin inh, CHX counter)
COc1cc(/C=N/NC(=S)NCCN2CCOCC2)cc(OC)c1O	Shiga toxin inh 76.7, CHX counter 18.7
O=C1C=CC(=O)N1c1ccc(Sc2ccc([N+](=O)[O-])cc2)cc1	none
COc1cccc(/C=N/NC(=O)Cn2nc(C)c([N+](=O)[O-])c2C)c1O	Pf growth 48h 12µM, Pf growth 96h inconclusive
CCOC(=O)[C@H]1[C@H]2COc3ccc(OC)cc3[C@@H]2N2C(=O)c3cc(OC)ccc3NC(=O)[C@@]12C	Pf growth 48h 10µM, Pf growth 96h inconclusive (no result: NS1 function inh, Shiga toxin inh, CHX counter)
Cc1ccccc1N(C(=O)Cn1nnc(-c2ccc(F)cc2)n1)C(C(=O)NC(C)(C)C)c1ccncc1 (stereo not drawn)	none
COc1cccc(/C=N/Nc2ccccc2C(=O)O)c1O	Shiga toxin inh 64, CHX counter 47
Cc1cc(C)nc(N2CCC(CNC(=O)CCc3ccccc3)CC2)n1	Pf growth 48h inconclusive, Pf growth 96h 10.4µM
COc1ccccc1C(=O)N1CCN(C2CCN(Cc3ccccc3)CC2)CC1	CHX counter 43 (no result: SARS PLpro yeast)
CN(C(=O)c1ccc(NC(=O)c2cnccn2)cc1)C1CCCCC1	none (no result: SARS PLpro yeast, Pf growth 48h, Shiga toxin inh, Pf growth 96h, CHX counter)
Cc1ccnc2c1ccc1ccccc12	CHX counter 16
CCOC(=O)c1cccc(NC(=S)N2CCN(c3ncc4c(=O)c(C(=O)O)cn(CC)c4n3)CC2)c1	none (no result: NS1 function inh)
O=C(NCC1CCCO1)c1cnc(Cl)c(Cl)c1 (stereo not drawn)	Pf growth 48h inconclusive
CCCCn1c(CNC(=O)C23CC4CC(CC(C4)C2)C3)nnc1SC(C)CC (stereo not drawn)	Pf growth 48h 10µM, Pf growth 96h inconclusive
CC(C[N+](C)(C)C)OC(=O)C1(c2ccccc2)CCCC1 (stereo not drawn)	Pf growth 48h 10µM, Pf growth 96h inconclusive
O=C(COC(=O)CCc1nc2ccccc2s1)Nc1ncc(Cl)cc1Cl	none
CC(C)(C)NC(=O)C(c1ccc(O)cc1)N(C(=O)Cn1nnc(-c2ccc(F)cc2)n1)c1ccccc1F (stereo not drawn)	Pf growth 48h 12µM, Pf growth 96h inconclusive
COc1cc2c(=O)n(-c3ccc(C)cc3)c(=O)n(CC(=O)c3ccc4c(c3)OCO4)c2cc1OC	Pf growth 48h 12µM
CC(C)C(NC(=O)c1ccccc1)c1nnc(SCC(=O)NC2CCCC2)n1C (stereo not drawn)	none
O=C(CSc1ccccc1)N1CCN(S(=O)(=O)c2cccs2)CC1	Pf growth 96h inconclusive, CHX counter 5.9
Clc1ccc(/C=C/c2nc3ccccc3[nH]2)c(Cl)c1	none
O=[N+]([O-])c1cccc(/C=C/c2nc(C=Nc3ccc4ccccc4c3)c(O)o2)c1	none
CCCN1C(=O)c2ccc(C(=O)NC3=NCCS3)cc2C1=O	CHX counter 15
COc1ccc(C)cc1Cn1c(S(C)(=O)=O)nc2ccccc21	Pf growth 48h inconclusive (no result: Pf growth 96h)
O=C(NCCN1CCCCC1)Nc1ccc(F)cc1	Pf growth 96h inconclusive
CC1CCN(S(=O)(=O)c2cccc(C(=O)NCc3ccco3)c2)CC1	none
CNc1nc(N2CCc3ccccc32)ncc1F	Shiga toxin inh 104.6, CHX counter 38.9 (no result: Pf growth 96h)
COC(=O)C/C=C/N(Cc1ccccc1OC)S(=O)(=O)CCl	none (no result: NS1 function inh, Pf growth 48h, Shiga toxin inh, Pf growth 96h, CHX counter)
